# Assay results published in PubChem BioAssay (NCI).
# This is part of a sample that, as a whole, favours compounds with a hit. Of some 79,000 tested, about 15% had one in any assay. Unmarked numbers belong to inactive results. Active and inactive are the calls of the source. Cut-off read from the data, not from the text of the source: active = growth inhibition above about 70%; inactive = the rest.
# Legend:
# [1] = NCI Yeast Anticancer Drug Screen. Data for the sgs1 strain (AID 173);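 note: 0% = growth of vehicle-only control cultures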; conditions: S. cerevisiae sgs1 mutant, stronger effect = higher value
# How it was run: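 Inhibition of yeast growth served as the measure. The mutant strain was treated with each compound, and growth was normalised to cultures receiving vehicle alone.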
# [2] = NCI Yeast Anticancer Drug Screen. Data for the mlh1 rad18 strain (AID 175); conditions: S. cerevisiae mlh1 rad18 strain growth inhibition, stronger effect = higher value
# How it was run: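 Compound-treated yeast growth, normalised to vehicle controls. Strain bears defined DNA repair mutations.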
# [3] = NCI Yeast Anticancer Drug Screen. Data for the rad52 strain (AID 147);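 note: 0% = growth of vehicle-treated control cultures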; conditions: S. cerevisiae rad52 mutant growth inhibition, stronger effect = higher value
# How it was run: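 Genetically altered yeast (DNA damage repair defect) treated with compound; inhibition calculated relative to vehicle.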
# [4] = NCI Yeast Anticancer Drug Screen. Data for the wt1 strain (AID 149);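 note: 0% = growth of vehicle-treated wt1 cultures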; conditions: S. cerevisiae wt1 strain (SPY 50644) growth inhibition, stronger effect = higher value
# How it was run: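 wt1 yeast, compound-treated; % growth inhibition vs vehicle control.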
# [5] = NCI Yeast Anticancer Drug Screen. Data for the rad50EPP+ strain (AID 151);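 note: 0% = growth of vehicle-treated control cultures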; conditions: S. cerevisiae rad50 mutant strain, stronger effect = higher value
# How it was run: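 Strain rad50EPP+; compound exposure; % growth inhibition vs vehicle.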
# [6] = NCI Yeast Anticancer Drug Screen. Data for the rad50 strain (AID 155);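 note: 0% = growth of vehicle-only cultures of the same strain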; conditions: S. cerevisiae rad50 strain growth inhibition, stronger effect = higher value
# How it was run: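 Genetically altered yeast (DNA repair pathway); compound treatment; growth inhibition vs vehicle ctrl.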
# [7] = NCI Yeast Anticancer Drug Screen. Data for the mec2-1 strain (AID 157); conditions: S. cerevisiae mec2-1 strain, stronger effect = higher value
# How it was run: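 Cells of the genetically defined mec2-1 yeast strain are incubated with test compound. Inhibition of growth is calculated against vehicle-treated controls.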
# [8] = NCI Yeast Anticancer Drug Screen. Data for the rad14 strain (AID 159);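 note: 0% = growth of vehicle-treated control cultures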; conditions: S. cerevisiae rad14 strain growth inhibition, stronger effect = higher value
# How it was run: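 Test compounds were applied to a repair-deficient yeast strain. Its growth was then compared with that of cultures given vehicle alone, and inhibition was expressed relative to those controls.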
# [9] = NCI Yeast Anticancer Drug Screen. Data for the sgs1 mgt1 strain (AID 161);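 note: 0% = growth of cultures given vehicle only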; conditions: S. cerevisiae sgs1 mgt1 strain, stronger effect = higher value
# How it was run: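 Read-out: growth inhibition vs vehicle controls. Cells: mutant yeast strain deficient in DNA damage repair.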
# [10] = NCI Yeast Anticancer Drug Screen. Data for the CLN2oe strain (AID 163);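 note: 0% = growth of vehicle-only control cultures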; conditions: S. cerevisiae CLN2oe strain, stronger effect = higher value
# How it was run: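 Strain altered in cell-cycle control, incubated with compound; growth compared to solvent-treated controls.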
# [11] = NCI Yeast Anticancer Drug Screen. Data for the cln2 rad14 strain (AID 165);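 note: 0% = growth equal to vehicle treated cultures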; conditions: S. cerevisiae cln2 rad14 strain, stronger effect = higher value
# How it was run: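 The screen exposed genetically defined yeast (cln2 rad14) to test compounds and scored growth inhibition relative to vehicle-treated controls.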
# [12] = NCI Yeast Anticancer Drug Screen. Data for the bub3 strain (AID 167); conditions: S. cerevisiae bub3 mutant strain, stronger effect = higher value
# How it was run: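 Yeast carrying a defined mutation is treated with each compound, and growth is compared with that of vehicle-exposed cells to give inhibition.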
# [13] = NCI Yeast Anticancer Drug Screen. Data for the wt2 strain (AID 169);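 note: 0% = growth of vehicle-treated yeast cultures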; conditions: S. cerevisiae wt2 strain growth inhibition, stronger effect = higher value
# How it was run: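 Steps: yeast strain treated with compound; growth recorded; inhibition calculated relative to cultures given vehicle alone.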
# [14] = NCI Yeast Anticancer Drug Screen. Data for the mlh1 strain (AID 171);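 note: 0% = growth of vehicle-treated control cultures of the same strain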; conditions: S. cerevisiae mlh1 strain growth inhibition, stronger effect = higher value
# How it was run: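 Yeast screen: mutant strain plus compound, growth scored against vehicle control wells.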
# [15] = NCI Yeast Anticancer Drug Screen. Data for the rad18 strain (AID 177); conditions: S. cerevisiae rad18 mutant growth inhibition, stronger effect = higher value
# How it was run: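 Inhibition values reflect reduced yeast growth compared with vehicle-treated controls, using a strain engineered with a DNA damage repair defect.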
# [16] = at 5.0 µM (retest, dose inferred, filed as 0.5)
# [17] = at 50.0 µM (retest, dose inferred, filed as 5.0)
structure (smiles),measurement,setting,value
CC(=O)OC1CCC2(C)C(=CC(C3C=C4CC(OC(C)=O)CCC4(C)C4=C3C3CC5OC6(CCC(C)CO6)C(C)C5C3(C)CC4)C3=C2CCC2(C)C3CC3OC4(CCC(C)CO4)C(C)C32)C1 (centres undefined),growth inhibition,[1]; at 1.2 µM,-4%
same,growth inhibition,[1]; at 3.7 µM,-5%
same,growth inhibition,[1]; at 11.0 µM,3%
same,growth inhibition,[1]; at 33.0 µM,25%
same,growth inhibition,[1]; at 100.0 µM,72% (active)
same,growth inhibition,[2]; [16],-28%
same,growth inhibition,[2]; [17],88% (active)
same,growth inhibition,[2]; at 50.0 µM,82.5% (active)
COc1cc([C@@H]2c3cc4c(cc3[C@H](OC3OC5COC(C(C)C)OC5C(O)C3O)C3COC(=O)[C@@H]32)OCO4)cc(OC)c1O (some centres undefined),growth inhibition,[3]; at 1.2 µM,-10%
same,growth inhibition,[3]; at 3.7 µM,-17%
same,growth inhibition,[3]; at 11.0 µM,-26%
same,growth inhibition,[3]; at 33.0 µM,35%
same,growth inhibition,[3]; at 100.0 µM,78% (active)
same,growth inhibition,[4]; at 1.2 µM,-25%
same,growth inhibition,[4]; at 3.7 µM,-31%
same,growth inhibition,[4]; at 11.0 µM,12%
same,growth inhibition,[4]; at 33.0 µM,-18%
same,growth inhibition,[4]; at 100.0 µM,9%
same,growth inhibition,[5]; at 1.2 µM,-15%
same,growth inhibition,[5]; at 3.7 µM,-19%
same,growth inhibition,[5]; at 11.0 µM,-46%
same,growth inhibition,[5]; at 33.0 µM,-41%
same,growth inhibition,[5]; at 100.0 µM,-37%
same,growth inhibition,[6]; at 1.2 µM,-22%
same,growth inhibition,[6]; at 3.7 µM,-32%
same,growth inhibition,[6]; [16],18%
same,growth inhibition,[6]; at 11.0 µM,-11%
same,growth inhibition,[6]; at 33.0 µM,42%
same,growth inhibition,[6]; [17],96% (active)
same,growth inhibition,[6]; at 50.0 µM,1.85%
same,growth inhibition,[6]; at 100.0 µM,82% (active)
same,growth inhibition,[7]; at 1.2 µM,4%
same,growth inhibition,[7]; at 3.7 µM,1%
same,growth inhibition,[7]; [16],9%
same,growth inhibition,[7]; at 11.0 µM,-17%
same,growth inhibition,[7]; at 33.0 µM,-5%
same,growth inhibition,[7]; [17],47%
same,growth inhibition,[7]; at 50.0 µM,22.4%
same,growth inhibition,[7]; at 100.0 µM,34%
same,growth inhibition,[8]; at 1.2 µM,-14%
same,growth inhibition,[8]; at 3.7 µM,-27%
same,growth inhibition,[8]; at 11.0 µM,-11%
same,growth inhibition,[8]; at 33.0 µM,-22%
same,growth inhibition,[8]; at 100.0 µM,8%
same,growth inhibition,[9]; [16],-1%
same,growth inhibition,[9]; [17],32%
same,growth inhibition,[9]; at 50.0 µM,28.6%
same,growth inhibition,[10]; at 1.2 µM,-3%
same,growth inhibition,[10]; at 3.7 µM,3%
same,growth inhibition,[10]; at 11.0 µM,3%
same,growth inhibition,[10]; at 33.0 µM,-22%
same,growth inhibition,[10]; at 100.0 µM,7%
same,growth inhibition,[11]; [16],10%
same,growth inhibition,[11]; [17],9%
same,growth inhibition,[11]; at 50.0 µM,13.6%
same,growth inhibition,[12]; at 1.2 µM,-66%
same,growth inhibition,[12]; at 3.7 µM,-39%
same,growth inhibition,[12]; [16],10%
same,growth inhibition,[12]; at 11.0 µM,-50%
same,growth inhibition,[12]; at 33.0 µM,-63%
same,growth inhibition,[12]; [17],21%
same,growth inhibition,[12]; at 50.0 µM,8.5%
same,growth inhibition,[12]; at 100.0 µM,-2%
same,growth inhibition,[13]; at 1.2 µM,-58%
same,growth inhibition,[13]; at 3.7 µM,-40%
same,growth inhibition,[13]; at 11.0 µM,-45%
same,growth inhibition,[13]; at 33.0 µM,-19%
same,growth inhibition,[13]; at 100.0 µM,83% (active)
same,growth inhibition,[14]; at 1.2 µM,-31%
same,growth inhibition,[14]; at 3.7 µM,-8%
same,growth inhibition,[14]; at 11.0 µM,-32%
same,growth inhibition,[14]; at 33.0 µM,-29%
same,growth inhibition,[14]; at 100.0 µM,22%
same,growth inhibition,[1]; at 1.2 µM,-6%
same,growth inhibition,[1]; at 3.7 µM,-9%
same,growth inhibition,[1]; at 11.0 µM,1%
same,growth inhibition,[1]; at 33.0 µM,-5%
same,growth inhibition,[1]; at 100.0 µM,45%
same,growth inhibition,[2]; [16],18%
same,growth inhibition,[2]; [17],44%
same,growth inhibition,[2]; at 50.0 µM,-64.6%
same,growth inhibition,[15]; at 1.2 µM,6%
same,growth inhibition,[15]; at 3.7 µM,-5%
same,growth inhibition,[15]; at 11.0 µM,2%
same,growth inhibition,[15]; at 33.0 µM,-21%
same,growth inhibition,[15]; at 100.0 µM,41%
CCCCNC1CCC2(SCCS2)c2[nH]c3ccccc3c21 (centres undefined),growth inhibition,[3]; at 1.2 µM,2%
same,growth inhibition,[3]; at 3.7 µM,5%
same,growth inhibition,[3]; at 11.0 µM,3%
same,growth inhibition,[3]; at 33.0 µM,4%
same,growth inhibition,[3]; at 100.0 µM,5%
same,growth inhibition,[4]; at 1.2 µM,1%
same,growth inhibition,[4]; at 3.7 µM,1%
same,growth inhibition,[4]; at 11.0 µM,0%
same,growth inhibition,[4]; at 33.0 µM,1%
same,growth inhibition,[4]; at 100.0 µM,6%
same,growth inhibition,[5]; at 1.2 µM,-2%
same,growth inhibition,[5]; at 3.7 µM,-1%
same,growth inhibition,[5]; at 11.0 µM,-2%
same,growth inhibition,[5]; at 33.0 µM,-4%
same,growth inhibition,[5]; at 100.0 µM,7%
same,growth inhibition,[6]; at 1.2 µM,2%
same,growth inhibition,[6]; at 3.7 µM,3%
same,growth inhibition,[6]; [16],9%
same,growth inhibition,[6]; at 11.0 µM,-7%
same,growth inhibition,[6]; at 33.0 µM,3%
same,growth inhibition,[6]; [17],49%
same,growth inhibition,[6]; at 50.0 µM,87.3% (active)
same,growth inhibition,[6]; at 100.0 µM,6%
same,growth inhibition,[7]; at 1.2 µM,10%
same,growth inhibition,[7]; at 3.7 µM,-1%
same,growth inhibition,[7]; [16],4%
same,growth inhibition,[7]; at 11.0 µM,-2%
same,growth inhibition,[7]; at 33.0 µM,-4%
same,growth inhibition,[7]; [17],-14%
same,growth inhibition,[7]; at 50.0 µM,91.2% (active)
same,growth inhibition,[7]; at 100.0 µM,7%
same,growth inhibition,[8]; at 1.2 µM,6%
same,growth inhibition,[8]; at 3.7 µM,0%
same,growth inhibition,[8]; at 11.0 µM,4%
same,growth inhibition,[8]; at 33.0 µM,1%
same,growth inhibition,[8]; at 100.0 µM,9%
same,growth inhibition,[9]; [16],-5%
same,growth inhibition,[9]; [17],21%
same,growth inhibition,[9]; at 50.0 µM,85.2% (active)
same,growth inhibition,[10]; at 1.2 µM,10%
same,growth inhibition,[10]; at 3.7 µM,-4%
same,growth inhibition,[10]; at 11.0 µM,0%
same,growth inhibition,[10]; at 33.0 µM,-1%
same,growth inhibition,[10]; at 100.0 µM,6%
same,growth inhibition,[11]; [16],-7%
same,growth inhibition,[11]; [17],31%
same,growth inhibition,[11]; at 50.0 µM,89.5% (active)
same,growth inhibition,[12]; at 1.2 µM,-6%
same,growth inhibition,[12]; at 3.7 µM,1%
same,growth inhibition,[12]; [16],-16%
same,growth inhibition,[12]; at 11.0 µM,6%
same,growth inhibition,[12]; at 33.0 µM,-1%
same,growth inhibition,[12]; [17],17%
same,growth inhibition,[12]; at 50.0 µM,88.2% (active)
same,growth inhibition,[12]; at 100.0 µM,3%
same,growth inhibition,[13]; at 1.2 µM,1%
same,growth inhibition,[13]; at 3.7 µM,2%
same,growth inhibition,[13]; at 11.0 µM,3%
same,growth inhibition,[13]; at 33.0 µM,3%
same,growth inhibition,[13]; at 100.0 µM,8%
same,growth inhibition,[14]; at 1.2 µM,5%
same,growth inhibition,[14]; at 3.7 µM,-2%
same,growth inhibition,[14]; at 11.0 µM,4%
same,growth inhibition,[14]; at 33.0 µM,-1%
same,growth inhibition,[14]; at 100.0 µM,6%
same,growth inhibition,[1]; at 1.2 µM,0%
same,growth inhibition,[1]; at 3.7 µM,-2%
same,growth inhibition,[1]; at 11.0 µM,-1%
same,growth inhibition,[1]; at 33.0 µM,-3%
same,growth inhibition,[1]; at 100.0 µM,3%
same,growth inhibition,[2]; [16],1%
same,growth inhibition,[2]; [17],21%
same,growth inhibition,[2]; at 50.0 µM,84.7% (active)
same,growth inhibition,[15]; at 1.2 µM,2%
same,growth inhibition,[15]; at 3.7 µM,-4%
same,growth inhibition,[15]; at 11.0 µM,-4%
same,growth inhibition,[15]; at 33.0 µM,-18%
same,growth inhibition,[15]; at 100.0 µM,4%
